These results are taken from publication PMC4336329 (PLoS ONE, 2015).

Each structure is given as a SMILES string. Hit rate of the full screen: of about 310,000 compounds, about 14,000 (4.5%) showed an effect of 50% or more. Effects have a minus sign here. The full list was thinned out, with strong results kept by preference.
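Further: peak tail current of the secondary pulse compared with the same well before compound.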

For this assay, the target named is human ether-à-go-go-related gene (hERG) potassium channel (human, UniProt Q12809). The assay is described as follows: primary screen, population patch clamp on CHO cells stably expressing hERG; higher = less effect of the substance.
Chain of human ether-à-go-go-related gene (hERG) potassium channel (Q12809 whole entry, looked up): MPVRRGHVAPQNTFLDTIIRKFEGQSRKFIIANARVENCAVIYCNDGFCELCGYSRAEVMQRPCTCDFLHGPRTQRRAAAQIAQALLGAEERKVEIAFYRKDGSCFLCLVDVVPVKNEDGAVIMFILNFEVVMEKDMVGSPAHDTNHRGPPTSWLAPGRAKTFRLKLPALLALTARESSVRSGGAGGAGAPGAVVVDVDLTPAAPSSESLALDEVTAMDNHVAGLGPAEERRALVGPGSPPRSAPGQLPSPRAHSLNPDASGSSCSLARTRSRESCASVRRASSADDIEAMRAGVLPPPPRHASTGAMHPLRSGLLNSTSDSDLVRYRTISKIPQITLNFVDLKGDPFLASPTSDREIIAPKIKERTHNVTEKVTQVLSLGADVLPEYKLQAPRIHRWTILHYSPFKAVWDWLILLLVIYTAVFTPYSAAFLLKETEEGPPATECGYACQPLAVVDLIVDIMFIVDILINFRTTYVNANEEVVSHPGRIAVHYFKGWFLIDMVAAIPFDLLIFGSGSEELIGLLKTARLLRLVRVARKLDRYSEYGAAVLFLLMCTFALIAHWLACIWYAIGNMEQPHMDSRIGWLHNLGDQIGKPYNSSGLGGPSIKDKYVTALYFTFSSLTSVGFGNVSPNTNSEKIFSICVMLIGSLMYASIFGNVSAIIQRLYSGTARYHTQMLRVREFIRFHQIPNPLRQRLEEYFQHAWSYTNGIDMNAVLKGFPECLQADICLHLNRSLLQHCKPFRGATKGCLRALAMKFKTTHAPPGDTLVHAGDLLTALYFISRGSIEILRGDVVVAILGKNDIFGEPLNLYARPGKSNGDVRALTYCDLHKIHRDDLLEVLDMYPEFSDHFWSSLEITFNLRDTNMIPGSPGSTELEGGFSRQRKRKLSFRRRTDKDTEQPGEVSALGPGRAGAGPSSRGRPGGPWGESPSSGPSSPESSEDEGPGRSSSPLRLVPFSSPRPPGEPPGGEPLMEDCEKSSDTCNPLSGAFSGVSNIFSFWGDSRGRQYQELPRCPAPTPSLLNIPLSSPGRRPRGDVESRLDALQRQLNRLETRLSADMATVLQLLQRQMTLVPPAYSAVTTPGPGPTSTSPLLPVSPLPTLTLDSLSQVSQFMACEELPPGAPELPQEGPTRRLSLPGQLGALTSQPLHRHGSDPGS
With `Cc1ccc(C2Oc3ccccc3C3=C2C(c2cccs2)n2ncnc2N3)cc1` (stereo not shown), the “hERG current change (%, negative = inhibition) at 10uM” value was determined as -7.55%.
As for `Cc1ccc(NC(=O)Cn2nc(C)c3ccccc3c2=O)c(C)c1`, the figure is 10.2%.
In the case of `Fc1ccccc1CSc1nnc(-c2ccccc2)o1`, the “hERG current change (%, negative = inhibition) at 10uM” value is recorded as -9.31%.
As for `O=S(=O)(NC1=NCCC1)c1cccc(NS(=O)(=O)c2ccc(OC(F)(F)F)cc2)c1`, the figure is 1.71%; as for `COc1ccc(NC(=O)c2c(NC(=O)CNCc3ccco3)sc3c2CCC3)cc1`, 17.8%; as for `COc1cc(OC)c(NC(=O)CN(C)S(=O)(=O)c2ccc(-c3ccc(=O)[nH]n3)s2)cc1Cl`, -56.5%.
For `Cc1cccc(OCCOC(=O)c2ccc(F)c(S(=O)(=O)N3CCOCC3)c2)c1`, the “hERG current change (%, negative = inhibition) at 10uM” value is -18.1%.
As for `CCc1ccc(OCC(=O)N2CCN(CC(=O)Nc3ccccc3Cl)CC2)cc1`, the figure is -80.7%; as for `CCOc1cc(CNCCCN2CCOCC2)cc(Cl)c1OCC(=O)NC(C)(C)C.Cl`, 5.38%; as for `CCOC(=O)N1CCC(N2C(=O)c3ccccc3C2Nc2ccc(S(=O)(=O)N3CCOCC3)cc2)CC1` (stereo not shown), -16.7%.
As for `CNC(=O)c1c(I)c(C(=O)NCC(=O)Nc2c(I)c(C(=O)O)c(I)c(C(=O)NCCO)c2I)c(I)c(N(C)C(C)=O)c1I`, the figure is 6.45%; as for `O=C(CCCc1ccccc1)NCc1ccc(Cl)cc1`, -15.3%.
The figure for `O=C(c1ccccc1Br)N1CCC(c2nc3ccccc3s2)CC1` is -35.1%; for `COc1ccc(C(=O)NCCCn2ccnc2)cc1.Cl` it is -5.63%.
As for `CC1(C)OCC(COC(=O)Nc2cccnc2)([N+](=O)[O-])CO1`, the “hERG current change (%, negative = inhibition) at 10uM” value was 23.8%.
As for `O=C(OCc1ccc(Br)cc1)c1cccc(S(=O)(=O)N2CCCC2)c1`, the figure is -6.47%.
As for `O=S(=O)(O)c1cccc(N=Nc2c(O)ccc3ccccc23)c1`, the figure is 16.4%; as for `CCc1nnc(NC(=O)CN2CCN(Cc3cccc(OC)c3)CC2)s1`, -19%.
As for `C=CCNC(=O)CSc1nc2ccccc2c(=O)n1CCc1ccc(OC)c(OC)c1`, the figure is -15.4%.
For the compound `COc1ccccc1OCCNC(=O)c1ccc2c(c1)CCC2`, the “hERG current change (%, negative = inhibition) at 10uM” value was -5.96%.
As for `Cc1[nH]n(-c2ccc([N+](=O)[O-])cc2)c(=O)c1C=NCCN1CCN(C(=O)c2ccc(Br)cc2)CC1`, the figure is -76.6%.
Regarding `O=C(N[C@@H](Cc1ccccc1)C(=O)NC1CCCCC1)c1ccco1`, the “hERG current change (%, negative = inhibition) at 10uM” value is on record as 6%.
The figure for `COC(=O)CCCC1=CC2=CC(=O)C(C)(OC(=O)c3cccs3)C(=O)C2=CN1CCCCO` (stereo not shown) is 3.74%; for `CCOc1cccc(CN2CCN(CCc3ccccc3)C(CCO)C2)c1O` (stereo not shown) it is -69.7%.
Take `CC1CCN(S(=O)(=O)c2ccc(NC(=O)CN3CCN(C)CC3)cc2)CC1`: the “hERG current change (%, negative = inhibition) at 10uM” value stood at -16%.
The figure for `COc1ccc(S(=O)(=O)N(CC(=O)NCc2ccccn2)c2ccc(Cl)cc2)cc1` is 13.3%; for `c1ccc(CCn2nnnc2CN2CCC(n3nnc4ccccc43)CC2)cc1` it is -36.4%.
The figure for `CCOc1ccccc1NC(=O)NC1(C(=O)N2CCOCC2)CCCCC1` is 15.6%; for `S=C(NCC1CCCO1)Nc1ccccc1` (stereo not shown) it is 25.5%; for `CCn1c(SCC(N)=O)nnc1-c1ccc2c(c1)OCO2` it is -0.333%.
For `COc1ccccc1N1CCN(C(=O)CCSCc2ccccc2F)CC1`, the “hERG current change (%, negative = inhibition) at 10uM” value was 4.41%.
Turning to `O=C(CSc1nnc(-c2ccco2)n1-c1ccccc1)NCc1ccc2c(c1)OCO2`, the “hERG current change (%, negative = inhibition) at 10uM” value was -73.4%.
The figure for `Cc1ccc(OCC(=O)Nc2ccc3c(c2)nc(CCN2CCCCC2)n3C)cc1` is -82.3%; for `O=S(=O)(c1ccc2c(c1)OCCO2)N1CCC(c2nc3ccc(Cl)cc3[nH]2)CC1` it is -56.6%.
As for `Cc1cccc(NC(=O)CSCC(=O)N2CCN(C(=O)c3ccco3)CC2)c1`, the figure is -30.5%; as for `Cc1ccc(NC(=O)CCS(=O)(=O)c2cccc3nonc23)c(Br)c1`, 6.97%.
The figure for `O=C(NCC1CCCO1)c1cccc(Oc2c(Cl)cccc2[N+](=O)[O-])c1` (stereo not shown) is -0.562%.
With `CCc1ccccc1NC(=O)CN1CCN(C(=O)COc2ccccc2C#N)CC1`, the “hERG current change (%, negative = inhibition) at 10uM” value stood at -34.6%.
For `CC(=O)Nc1ccc(S(=O)(=O)Nc2ccc3c(c2)OCO3)cc1`, the “hERG current change (%, negative = inhibition) at 10uM” value amounted to 17.2%.
Take `O=C(Nc1nnc(SCc2ccc(Cl)cc2)s1)C1CCCO1` (stereo not shown): the “hERG current change (%, negative = inhibition) at 10uM” value is listed as -21.9%.
The figure for `CC(=O)c1cccc(NC(=O)N2CCC(C(=O)c3ccc(F)cc3)CC2)c1` is -28.1%.
Turning to `COc1ccc(CCn2c(-c3ccco3)nc3nc4ccccc4nc32)cc1`, the “hERG current change (%, negative = inhibition) at 10uM” value worked out at -3.77%.
With `CCC(=O)Nc1ccc(NC(=O)c2cccc3c(Br)cccc23)cc1`, the “hERG current change (%, negative = inhibition) at 10uM” value was 3.96%.
As for `CN(C(=O)CSc1nnnn1-c1ccc(O)cc1)C1CCS(=O)(=O)C1` (stereo not shown), the figure is 14.8%; as for `O=C1CC[C@@H](CN(Cc2ccccn2)Cc2nc(Cc3cccc(C(F)(F)F)c3)no2)N1`, -48.4%; as for `CCN1CCN(C(=S)Nc2cc(C(=O)OC)ccc2C(=O)OC)CC1`, 16.9%.
Take `O=C(c1ccco1)N1N=C(c2ccccc2)CC1c1ccc2nccnc2c1` (stereo not shown): the “hERG current change (%, negative = inhibition) at 10uM” value was -45%.
The figure for `Cc1ccc(CSCC(=O)NCCc2ccccc2)cc1` is -3.13%.
For the compound `O=c1[nH]c(=O)n(C2CCCCCC2)c(O)c1C=NCc1cccnc1`, the “hERG current change (%, negative = inhibition) at 10uM” value is -9.79%.
As for `CCOC(=O)C1CCCN(CCC(=O)Nc2cc(C)cc(C)c2)C1` (stereo not shown), the figure is -58.4%; as for `CCOC(=O)c1cnc2c(C(=O)OC)cccc2c1NCc1ccco1`, -70.2%; as for `COc1ccc(NC(=O)CCCn2c(=O)oc3ccccc32)cc1Cl`, -12.9%.
The figure for `Clc1ccc(-n2cc(-c3ccc(Br)cc3)[n+]3c2CCCCC3)cc1.[Br-]` is -49.4%.
The figure for `CCOc1ccc(/C(O)=C2/C(=O)C(=O)N(CCN(CC)CC)C2c2cccs2)cc1` (stereo not shown) is 8.37%; for `COc1ccc(OC)c(CCNC(=O)C(C)n2nc(C)c3c(C)n(-c4ccccc4)nc3c2=O)c1` (stereo not shown) it is -0.756%.
